# Columns and labels:
# Conditions in all cases: concentration: 1 μM, replicates: in singlicate; n = 1
# [1] = test system: SGK2
# [2] = test system: SGK3
# [3] = test system: SGK
# [4] = test system: SIK2
# [5] = test system: SIK
# [6] = test system: SLK
# [7] = test system: T1, SNARK
# T1 construct: gene NUAK2
# [8] = test system: SNRK
# [9] = test system: SRC
# [10] = test system: SRMS
# 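Also: KINOMEscan kinase panel screen.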
SMILES,%Inh [1] [%],%Inh [2] [%],%Inh [3] [%],%Inh [4] [%],%Inh [5] [%],%Inh [6] [%],%Inh [7] [%],%Inh [8] [%],%Inh [9] [%],%Inh [10] [%]
O=C(Nc1n[nH]c2nc(-c3ccccc3)c(Cl)cc12)C1CC1 [SB-734909],5,12,9,27,0,15,0,33,0,0
CN(C)c1cc(-c2ccc3c(N)n[nH]c3c2)nc(N)n1 [GSK2219329],0,3,5,0,0,13,0,0,12,0
CCn1c(-c2ccoc2)nc2cnccc21 [SB-733887],5,4,12,0,0,25,0,0,0,0
COc1cccc(-n2cnc3c(N)ncnc32)c1 [SKF-97416],8,0,44,0,0,2,5,20,13,22
